From PubChem BioAssay (NCATS) come the findings set out here.

Test [1] addresses ATP-dependent 6-phosphofructokinase (Trypanosoma brucei brucei) (UniProt O15648). The experiment in a line: qHTS Assay to Find Inhibitors of T. brucei phosphofructokinase: hit validation (AID 492961).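 Further: luminescence reports ADP formed as PFK phosphorylates fructose-6-phosphate with ATP; on the % scale 0 is the no-effect control and ±100 the full control effect.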 In a few lines:
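In this biochemical qHTS validation, titrated compounds were tested against 1.25 nM PFK with 0.1 mM ATP and 0.5 mM F6P. Percent activity came from controls lacking or containing enzyme.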
A general note: In qHTS, concentration-response curves come from the screen itself.

The nature of test [2]: qHTS profiling for inhibitors of Plasmodium falciparum proliferation (AID 504749). Further: potency means the concentration at half of the fitted maximal effect.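 On activity, negative = inhibition: 0% = DMSO vehicle and full inhibition = artemisinin control.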 On all read-outs here: nearly all actives have a fitted effect of over 60% in size. As to conditions: P. falciparum in erythrocytes, SYBR Green DNA, 72 h; for activity, negative = inhibition: at 28.7 µM (top of the series). In short, it runs like this: (§1)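 Infected RBCs, 0.3% parasitemia/2.5% Hct final; cpd 72 h, 37 C, 5% CO2; lysis buffer with saponin/triton/SYBR Green I, o/n RT dark; FI 485/535; norm. to artemisinin (0.29 uM) and DMSO.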

Another test deals with 3D7. The description is as above. As to conditions: P. falciparum in erythrocytes, SYBR Green DNA, 72 h; series mostly up to 28.7 µM. In a few lines:
as §1

For another test, the system named is ATS189. The description is as above. As to conditions: P. falciparum in erythrocytes, SYBR Green DNA, 72 h; series mostly up to 28.7 µM. In a few lines: as §1
The test system of another test is CP185. The description is as above. As to conditions: P. falciparum in erythrocytes, SYBR Green DNA, 72 h; series mostly up to 28.7 µM. In short, it runs like this: as §1
The next test concerns CP191. Described as above. As to conditions: P. falciparum in erythrocytes, SYBR Green DNA, 72 h; series mostly up to 28.7 µM. In short, it runs like this: as §1
In another test the test system is CP192. The description is as above. The conditions noted are these: P. falciparum in erythrocytes, SYBR Green DNA, 72 h; series mostly up to 28.7 µM. In short, it runs like this:
as §1

The next test relates to CP194. The description is as above. The conditions noted are these: P. falciparum in erythrocytes, SYBR Green DNA, 72 h; series mostly up to 28.7 µM. In short, it runs like this:
as §1

For the next test, the system named is CP211. Described as above. The conditions noted are these: P. falciparum in erythrocytes, SYBR Green DNA, 72 h; series mostly up to 28.7 µM. In short, it runs like this:
as §1

Another test relates to CP217. The test is described as above. As to conditions: P. falciparum in erythrocytes, SYBR Green DNA, 72 h; series mostly up to 28.7 µM. In a few lines:
as §1

The subject of a further test is CP238. Described as above. The conditions noted are these: P. falciparum in erythrocytes, SYBR Green DNA, 72 h; series mostly up to 28.7 µM. In a few lines: as §1
The subject of the next test is CP252. The test is described as above. As to conditions: P. falciparum in erythrocytes, SYBR Green DNA, 72 h; series mostly up to 28.7 µM. In short, it runs like this:
as §1

The subject of a further test is CP262. Described as above. The conditions noted are these: P. falciparum in erythrocytes, SYBR Green DNA, 72 h; series mostly up to 28.7 µM. In a few lines: as §1
The test system of the next test is CP265. The test is described as above. As to conditions: P. falciparum in erythrocytes, SYBR Green DNA, 72 h; series mostly up to 28.7 µM. In a few lines: as §1
The next test relates to CP269. The test is described as above. The conditions noted are these: P. falciparum in erythrocytes, SYBR Green DNA, 72 h; series mostly up to 28.7 µM. In a few lines: as §1
The next test relates to CP286. The test is described as above. As to conditions: P. falciparum in erythrocytes, SYBR Green DNA, 72 h; series mostly up to 28.7 µM. In a few lines:
as §1

A further test has as its system CP329. The description is as above. The conditions noted are these: P. falciparum in erythrocytes, SYBR Green DNA, 72 h; series mostly up to 28.7 µM. In a few lines: as §1
Another test concerns Dd2. The description is as above. The conditions noted are these: P. falciparum in erythrocytes, SYBR Green DNA, 72 h; series mostly up to 28.7 µM. In short, it runs like this: as §1
For another test, the system named is ECU. The test is described as above. The conditions noted are these: P. falciparum in erythrocytes, SYBR Green DNA, 72 h; series mostly up to 28.7 µM. In a few lines:
as §1

Another test deals with FAB9. The test is described as above. As to conditions: P. falciparum in erythrocytes, SYBR Green DNA, 72 h; series mostly up to 28.7 µM. In short, it runs like this: as §1

Records with an inconclusive call do not appear. Values without a mark were called inactive. Active and inactive are the calls of the source. The call rests on the fitted dose curve; in most records, active means well fitted curve in the direction sought with a large enough effect; inconclusive means small, poorly fitted or top-dose-only effect, or another doubt; inactive means no such curve, though single readings can be large; an effect the other way counts as inactive or inconclusive.

ATP-dependent 6-phosphofructokinase (Trypanosoma brucei brucei), sequence (O15648 whole entry, looked up): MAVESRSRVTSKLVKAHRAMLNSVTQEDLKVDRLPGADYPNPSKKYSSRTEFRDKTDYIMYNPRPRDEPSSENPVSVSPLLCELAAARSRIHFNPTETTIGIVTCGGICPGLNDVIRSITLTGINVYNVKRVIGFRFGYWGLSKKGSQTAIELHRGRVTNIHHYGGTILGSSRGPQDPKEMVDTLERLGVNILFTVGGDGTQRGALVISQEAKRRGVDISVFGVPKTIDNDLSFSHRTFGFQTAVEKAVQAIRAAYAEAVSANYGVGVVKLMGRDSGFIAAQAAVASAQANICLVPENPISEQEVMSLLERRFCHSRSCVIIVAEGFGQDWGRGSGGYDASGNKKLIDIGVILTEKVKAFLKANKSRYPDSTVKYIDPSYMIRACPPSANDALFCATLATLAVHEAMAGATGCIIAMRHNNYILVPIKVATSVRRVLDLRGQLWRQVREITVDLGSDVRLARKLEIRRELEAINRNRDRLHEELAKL

Consider `C=C1NC(=O)c2cc(CN(C)c3ccc(C(=O)N[C@@H](CCC(=O)O)C(=O)O)s3)ccc2N1`, for which the Potency result (in [1]; in the test on 3D7; in the test with ATS189; in the test on CP185; with CP191; in the test with CP192) was “inactive” each time. Moreover, the Potency result with CP194, in the test with CP211, in the test on CP217, with CP238, with CP252 and in the test with CP262 was “inactive” throughout. Moreover, the Potency result in the test with CP265, in the test with CP269, in the test with CP286, in the test with CP329, in the test on Dd2 and in the test on ECU was “inactive” in each case. Further, the Potency entry with FAB9 is “inactive”. Also, the results for the activity, negative = inhibition in test [2] (parasite line A) and in [2] (parasite line B) were 2.89% and 4.82%, respectively.

As to `CNC1C(O)C(OC2C(NC(=O)C(O)CN)CC(N)C(OC3OC(CN)C(O)C(O)C3O)C2O)OCC1(C)O` (centres undefined), the Potency entry (in test [1]; in the test with 3D7; with ATS189; in the test with CP185; with CP191; with CP192) was “inactive” each time. Also, the Potency result in the test with CP194, in the test on CP211, in the test with CP217, with CP238, in the test on CP252 and in the test with CP265 was “inactive” in each case. For the same compound, the Potency result with CP269, in the test on CP286, in the test with CP329, with Dd2, with ECU and in the test with FAB9 was “inactive” throughout. Also, the activity, negative = inhibition in [2] (parasite line A) is 1.08%; in [2] (parasite line B), -10.1%.

Consider `CO/N=C(/C(=O)N[C@@H]1C(=O)N2C(C(=O)O)=C(CSc3nnnn3C)CS[C@H]12)c1csc(N)n1`, for which the Potency entry (in [1]; in the test with 3D7; with ATS189; in the test with CP185; in the test on CP191; in the test on CP192) was “inactive” each time. In addition, the Potency entry with CP194, in the test on CP211, in the test on CP217, in the test with CP238, in the test with CP252 and with CP262 was “inactive” each time. Also, the Potency entry in the test on CP265, in the test on CP269, in the test with CP286, with CP329, in the test on Dd2 and in the test on ECU was “inactive” in each case. Moreover, in the test on FAB9, the Potency entry is “inactive”. Also, the values for the activity, negative = inhibition in test [2] (parasite line A) and in [2] (parasite line B) were 6.68% and 0.88%, respectively.

`CC(=O)N1CC(O)CC1C(=O)O` (centres undefined): the Potency result (in test [1]; in the test on 3D7; with ATS189; with CP185; in the test with CP191; in the test with CP192) was “inactive” throughout. Moreover, the Potency result in the test on CP194, in the test on CP211, with CP217, with CP238, in the test with CP252 and in the test with CP262 was “inactive” in each case. The Potency entry in the test on CP265, with CP269, in the test with CP286, in the test on CP329, in the test on Dd2 and in the test on ECU was “inactive” in each case. Also, the Potency entry in the test with FAB9 was “inactive”. Moreover, the activity, negative = inhibition was -10.1% in test [2] (parasite line A) and -6.82% in [2] (parasite line B).

As for `CC(=O)C1(O)Cc2c(O)c3c(c(O)c2C(OC2CC(N)C(O)C(C)O2)C1)C(=O)c1c(O)cccc1C3=O` (centres undefined), the Potency result in test [1] was “inactive”. Also, the Potency in test [2] (parasite line A) was 5.01 µM (active); in test [2] (parasite line B), 11.2 µM (active); in the test on 3D7, 3.16 µM (active); with ATS189 it was 8.91 µM (active); in the test on CP185, 7.94 µM (active); in the test with CP191 it was 5.01 µM (active). Further, the Potency is 10.7 µM (active) in the test on CP192; 12 µM (active) with CP194; 9.53 µM (active) in the test on CP211; 10 µM (active) in the test on CP217; 8.91 µM (active) with CP238; 8.91 µM (active) with CP252. For the same compound, the Potency with CP262 was 12 µM (active); with CP265, 10 µM (active); in the test with CP269, 15.1 µM (active); with CP286, 3.16 µM (active); in the test with CP329 it was 12 µM (active); in the test on Dd2, 4.47 µM (active). Moreover, the Potency with ECU was 8.91 µM (active); with FAB9 it was 11.2 µM (active).
